According to PubChem BioAssay (NCATS):
Records with an inconclusive call do not appear. Calls of active or inactive are those of the source. Unless noted, calls follow the shape of the dose curve; as a rule, active = well fitted curve in the direction sought with a large enough effect; inconclusive = small, poorly fitted or top-dose-only effect, or another doubt; inactive = no such curve, though single readings can be large; an effect the other way counts as inactive or inconclusive.

Assays:
[1] = qHTS to identify inhibitors of the type 1 interferon - major histocompatibility complex class I in skeletal muscle: primary screen against the NCATS Pharmaceutical Collection (AID 1347407);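 also: luminescence of HiBiT knocked into endogenous HLA-B as interferon-induced MHC class I level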; also: potency is read from the fitted curve at half-maximal effect
In short: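 Immortalized human myoblasts (C25cl48) with HiBiT knocked into endogenous HLA-B*08:01 were stimulated with 4 ng/ml IFN-beta and treated with compounds (8-point, 1:5, top 46 uM final) for 24 h at 37 C; HiBiT lytic luminescence read.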

[2] = biological target: Protein phosphatase 1D (Homo sapiens) (UniProt O15297); test: RapidFire Mass Spectrometry qHTS Assay for Modulators of WT P53-Induced Phosphatase 1 (WIP1) (AID 1347424);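 also: amount of dephosphorylated VEPPL-S-QETFS peptide product formed by WIP1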; also: potency is read from the fitted curve at half-maximal effect
Chain of Protein phosphatase 1D (Homo sapiens) (O15297 whole entry, looked up): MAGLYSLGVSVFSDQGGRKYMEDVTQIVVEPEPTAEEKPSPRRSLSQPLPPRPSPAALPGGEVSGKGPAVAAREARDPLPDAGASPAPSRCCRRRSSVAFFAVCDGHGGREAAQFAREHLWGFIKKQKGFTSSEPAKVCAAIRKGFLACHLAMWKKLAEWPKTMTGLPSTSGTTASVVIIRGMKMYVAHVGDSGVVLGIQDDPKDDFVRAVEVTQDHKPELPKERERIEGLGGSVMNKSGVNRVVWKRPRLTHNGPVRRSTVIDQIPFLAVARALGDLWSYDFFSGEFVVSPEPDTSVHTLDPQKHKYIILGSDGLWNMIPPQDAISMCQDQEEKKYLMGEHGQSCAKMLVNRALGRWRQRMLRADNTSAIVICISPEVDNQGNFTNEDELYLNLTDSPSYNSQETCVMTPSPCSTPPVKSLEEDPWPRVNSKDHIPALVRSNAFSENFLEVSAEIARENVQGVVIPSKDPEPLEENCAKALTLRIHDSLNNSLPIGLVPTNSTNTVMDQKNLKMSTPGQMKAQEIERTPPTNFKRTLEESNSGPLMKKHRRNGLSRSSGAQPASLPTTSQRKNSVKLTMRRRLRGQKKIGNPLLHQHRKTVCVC
In short: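 WIP1 (10 nM final) was preincubated 1 h at room temperature with compounds in Tris-HCl pH 7.5, 30 mM MgCl2, TCEP, EGTA, BSA; 2 uM VEPPL-pS-QETFS phosphopeptide was added for 5 min, quenched with formic acid, and dephosphorylated product quantified by RapidFire MS.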

[3] = biological target: Protein phosphatase 1D (Homo sapiens) (UniProt O15297); test: Rhodamine-PBP qHTS Assay for Modulators of WT P53-Induced Phosphatase 1 (WIP1) (AID 1347425)
In short: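 WIP1 (5 nM final) was preincubated with compound for 1 hour at room temperature. It then dephosphorylated 10 uM VEPPL-pS-QETFS peptide in Tris-HCl pH 7.5 with 30 mM MgCl2. Released Pi was detected by 10 uM Rh-PBP fluorescence (ex 525/em 598 nm) read at 1-min intervals for 11 min, as delta f1 - f0.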

[4] = Primary qHTS for inhibitors of La Crosse Virus (LACV) - induced cell death in SH-SY5Y cells (AID 1508616);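 also: top concentration of the series differs between compounds; higher means more rescue of cells from virus-induced death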
In short: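 Readout was luminescence from ATPLite 1step added after a 6-day LACV infection (0.01 MOI) of SH-SY5Y cells that had received pin-transferred compound 24 hr after seeding.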

[5] = biological target: Calcium and integrin-binding protein 1 (Homo sapiens) (UniProt Q99828); test: Primary qHTS for Identification of Calcium Integrin Binding Protein 1 (CIB1) Competitor (AID 1508620); also: potency is read from the fitted curve at half-maximal effect
Chain of Calcium and integrin-binding protein 1 (Homo sapiens) (Q99828 whole entry, looked up): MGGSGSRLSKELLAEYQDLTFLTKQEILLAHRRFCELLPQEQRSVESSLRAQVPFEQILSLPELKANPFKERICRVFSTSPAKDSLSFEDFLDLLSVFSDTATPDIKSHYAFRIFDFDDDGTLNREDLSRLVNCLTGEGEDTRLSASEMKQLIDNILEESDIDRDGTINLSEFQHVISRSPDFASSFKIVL
In short: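 Fluorescence polarization competition: CIB1-GST (1 uM final) preincubated with compound 15 min at room temperature, then FITC-labeled alphaIIb peptide (100 nM final) added for another 15 min. Polarization read at Ex 480/Em 540.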

[6] = A High-Content qHTS Against Drug Library for the Identification of Small Molecules that Inhibit DYT1 Early Onset Primary Dystonia-Associated Cell Pathology (AID 1645839; calls by dose curve; also: potency is read from the fitted curve at half-maximal effect)
In short: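 Readout: %pathology, the punctate EGFP-TorsinA distribution from imaging, as the primary channel and cell count as the toxicity counterscreen. HEK293 Flp-In cells expressing delE TorsinA were induced with tetracycline and treated with compound for 48 h.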

[7] = Confirmatory qHTS for small molecule stabilizers of the endoplasmic reticulum resident proteome: Secreted ER Calcium Modulated Protein (SERCaMP) assay (AID 1508628); also: nearly all actives have a fitted effect of over 40% in size; also: potency is read from the fitted curve at half-maximal effect
In short: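 We seeded SH-SY5Y-GLuc-SERCaMP cells, added compounds (three concentrations in the primary run, eleven up to 76.6 uM in confirmation), incubated 16 h, depleted ER calcium with thapsigargin, and read luciferase 4 h later.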

[8] = biological target: Calcium and integrin-binding protein 1 (Homo sapiens) (UniProt Q99828); test: Confirmatory qHTS for Identification of Calcium Integrin Binding Protein 1 (CIB1) Competitor (AID 1508617); also: nearly all actives have a fitted effect of over 65% in size; also: potency is read from the fitted curve at half-maximal effect
In short: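 FP competition: CIB1-GST (1 uM final) in 5 mM HEPES pH 7.4, 125 mM NaCl, 5 mM CaCl2, 0.01% Tween20 preincubated 15 min RT with compounds (up to 114 uM), then FITC-alphaIIb peptide (100 nM), 15 min RT; Ex 480/Em 540.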

[9] = Cell Viability qHTS for small molecule stabilizers of the endoplasmic reticulum resident proteome (AID 1508629); conditions: cell viability counter-screen, 100 nM thapsigargin for final 4 h;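 also: potency is read from the fitted curve at half-maximal effect; compound exposure about 46 h in total before the viability read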
[10] = Primary qHTS for small molecule stabilizers of the endoplasmic reticulum resident proteome: Secreted ER Calcium Modulated Protein (SERCaMP) assay (AID 1508630); also: potency is read from the fitted curve at half-maximal effect
In short: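 GLuc-SERCaMP-expressing SH-SY5Y cells, pretreated 16 h with compound, are challenged with thapsigargin to empty ER calcium stores; after 4 h, coelenterazine is added directly to the medium and luminescence is imaged.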

Measured: Potency

Cc1ccc(O)cc1
inactive: [1] | [2] | [3] | [4] | [5] | [6]

CCOc1ncc(F)c(=O)[nH]1
inactive: [1] | [2] | [3] | [4] | [7] | [6]

O=[N+]([O-])c1ccc(O)c2ncccc12
inactive: [1] | [2] | [3] | [8]
active: [9] 7.94 µM | [10] 1 µM

CCCCNc1ccc(C(=O)OCCN(CC)CC)cc1
inactive: [1] | [2] | [3] | [5] | [10]

CC(C)(C)C(O)/C=C/c1ccc2c(c1)OCO2 (stereo not given)
inactive: [1] | [2] | [3] | [4] | [6]

Nc1c2ccccc2nc2ccccc12
inactive: [1] | [2] | [3] | [5] | [10]

O=C(O)c1ccc(OCCN2CCCCC2)cc1
inactive: [1] | [2] | [3] | [5]

COC(=O)CCCCC(CCSS/C(CCO)=C(\C)N(C=O)Cc1cnc(C)nc1N)SC(C)=O (stereo not given)
inactive: [1] | [2] | [3] | [5]

Nc1c(NC/C=C\COc2cc(CN3CCCCC3)ccn2)c(=O)c1=O
inactive: [1] | [2] | [3] | [4] | [5] | [6]

CCOC(=O)C(=O)CCc1ccccc1
inactive: [1] | [2] | [3] | [4] | [10] | [6]

Cc1cc(CCCOc2c(C)cc(-c3noc(C(F)(F)F)n3)cc2C)on1
inactive: [1] | [2] | [3] | [4] | [10] | [6]

Cn1c(=O)c2c(ncn2CC(=O)O)n(C)c1=O
inactive: [1] | [2] | [3] | [4] | [10] | [6]

CC(C)C(C)(C)C(C)(C)C(C)(C)S
inactive: [1] | [2] | [3] | [4] | [6]

COc1ccc2c(c1)c(CC(=O)OC/C=C(\C)CC/C=C(\C)CCC=C(C)C)c(C)n2C(=O)c1ccc(Cl)cc1
inactive: [1] | [2] | [3] | [4] | [10] | [6]

CC(=O)N(c1onc(C)c1C)S(=O)(=O)c1ccc(N)cc1
inactive: [1] | [2] | [3] | [4] | [6]

CN1CCCN(C(c2ccccc2)c2ccc(Cl)cc2)CC1 (stereo not given)
active: [9] 25.1 µM
inactive: [1] | [2] | [3] | [5] | [7]

CN(C)C(=O)CNC(=O)Cc1ccccc1
inactive: [1] | [2] | [3] | [4] | [10] | [6]

CN1CCC(N(Cc2cccs2)c2ccccc2)CC1
inactive: [1] | [2] | [3] | [8]
active: [7] 31.6 µM

O=C(Oc1ccccc1)c1cccc(C(=O)Oc2ccccc2)c1
inactive: [1] | [2] | [3] | [5] | [6]

O=C(c1ccco1)N1CCNCC1
inactive: [1] | [2] | [3] | [5] | [10] | [6]

CC(C)OP(=O)(CP(=O)(OC(C)C)OC(C)C)OC(C)C
inactive: [1] | [2] | [4] | [5] | [10] | [6]

CCCCCC(=O)O[C@]1(C(C)=O)CC[C@H]2[C@@H]3CCC4=CC(=O)CC[C@]4(C)[C@H]3CC[C@@]21C
inactive: [1] | [2] | [4] | [5] | [10] | [6]

CCCCN(CCN(CCCC)C(=O)N1CCOCC1)C(=O)N1CCOCC1
inactive: [1] | [2] | [4] | [5] | [10] | [6]

CC(=O)/C=C/C=C1/C2CCC(C2)C1(C)C (stereo not given)
inactive: [1] | [2] | [3] | [5] | [10] | [6]

O=C(O)Cn1cnnn1
inactive: [1] | [2] | [4] | [5] | [7] | [6]

CC(C)C(=O)Nc1cccc(C(F)(F)F)c1
inactive: [1] | [2] | [3] | [5] | [6]

COc1cc2c(cc1OC)C(=O)CC2
inactive: [1] | [2] | [3] | [5] | [10] | [6]

CC(=O)O[C@H]1CC[C@@]2(C)C(=CC[C@@H]3[C@@H]2CC[C@]2(C)C(C(C)=O)=CC[C@@H]32)C1
inactive: [1] | [2] | [3] | [5] | [10] | [6]

C/C(=N\O)[C@@H](C)NCC(C)(C)CN[C@H](C)/C(C)=N/O
inactive: [1] | [2] | [3] | [5] | [6]

CN1C(=O)CC(C)(c2ccccc2)C1=O (stereo not given)
inactive: [1] | [2] | [4] | [5] | [10] | [6]

COC(=O)c1cc(Cl)c(NC(C)=O)cc1OC
inactive: [1] | [2] | [3] | [5] | [6]

c1ccc2c(c1)CCc1ccccc1N2
inactive: [1] | [2] | [3] | [5] | [6]

Cc1cccc(OCC(O)CNC(C)(C)C)c1C (stereo not given)
inactive: [1] | [2] | [3] | [5] | [10] | [6]

O=C(NN1CCCC1)NS(=O)(=O)c1ccc(Cl)cc1
inactive: [1] | [2] | [3] | [10] | [6]

CO[C@@H]1[C@@H](OC)[C@H](C)[C@@](O)(CC(=O)O)O[C@H]1[C@H](C)[C@H]1O[C@@]2(CC[C@@](C)([C@H]3CC[C@@](C)([C@@H]4O[C@@H]([C@H]5O[C@](C)(O)[C@H](C)C[C@@H]5C)C[C@@H]4OC4C[C@H](OC)[C@@H](OC)[C@H](C)O4)O3)O2)C[C@H](O)[C@H]1C (stereo not given in full)
inactive: [1] | [2] | [3] | [10]

CCCC(=O)c1cc(O)c(O)cc1O
active: [2] 35.5 µM | [8] 35.5 µM | [5] 112 µM
inactive: [1] | [4]

COc1cc(C(=O)OC(COCCC(C)C)CN2CCOCC2)cc(OC)c1OC (stereo not given)
inactive: [1] | [2] | [3] | [5] | [10] | [6]

COc1ccc(CCC(C)=O)cc1
inactive: [1] | [2] | [4] | [5] | [10] | [6]

CCOC(=O)c1ccc(NC(=O)CN2CCCCC2)cc1
inactive: [1] | [2] | [3] | [5] | [10]

CSCC[C@H](NC(=O)[C@H](Cc1c[nH]c2ccccc12)NC(=O)CCNC(=O)OC(C)(C)C)C(=O)N[C@@H](CC(=O)O)C(=O)N[C@@H](Cc1ccccc1)C(N)=O
inactive: [1] | [2] | [3] | [5] | [6]

O=S(=O)(O)c1ccc2nc(-c3ccccc3)[nH]c2c1
inactive: [1] | [2] | [3] | [5] | [10] | [6]

COc1ccccc1N1CCN(CC(O)COc2cc(OC)c(OC)c(OC)c2)CC1 (stereo not given)
inactive: [1] | [2] | [3] | [5] | [10] | [6]

CCN(CC)CC(=O)Nc1c(C)cccc1C(=O)OC
inactive: [1] | [2] | [4] | [5] | [10] | [6]

Cc1ccc(C(C)OC(=O)C2(C)CCC(C(=O)O)C2(C)C)cc1 (stereo not given)
inactive: [1] | [2] | [3] | [5] | [10] | [6]

Nc1c(I)cc(I)c(C(=O)N(CCC(=O)O)c2ccccc2)c1I
inactive: [1] | [2] | [4] | [5] | [10] | [6]

NC(=O)C1(N2CCCCC2)CCN(CCCN2c3ccccc3CCc3ccc(Cl)cc32)CC1
inactive: [2] | [3] | [5] | [10]
active: [1] 23.6 µM | [6] 3.98 µM

C=CC[N+]1([C@H]2C[C@H]3[C@@H]4CC[C@H]5C[C@H](OC(C)=O)[C@@H](N6CCCCC6)C[C@]5(C)[C@H]4CC[C@]3(C)[C@H]2OC(=O)CC)CCCCC1
inactive: [1] | [2] | [4] | [5] | [10] | [6]

CN1CC[C@H](c2c(O)cc(O)c3c(=O)cc(-c4ccccc4Cl)oc23)[C@H](O)C1
active: [1] 0.21 µM
inactive: [2] | [3] | [10]

O=C1CC2(CCCC2)CC(=O)N1CCNCC1COc2ccccc2O1 (stereo not given)
inactive: [1] | [2] | [3] | [5] | [10] | [6]

CCCOc1ccc2c(c1)CC[C@@H]1[C@@H]2CC[C@]2(C)C(OC)CC[C@@H]12 (stereo not given in full)
inactive: [1] | [2] | [3] | [5] | [6]

CCOC(=O)NNc1ccc(N(CC)CC(C)O)nn1 (stereo not given)
inactive: [1] | [2] | [3] | [5] | [10] | [6]

CC(=O)c1cc2ccccc2s1
inactive: [1] | [2] | [3] | [10]

CCCCOCCOC(=O)c1cccnc1
inactive: [1] | [2] | [3] | [5] | [6]

CO/N=C(/C(=O)N[C@@H]1C(=O)N2C(C(=O)[O-])=C(C[n+]3ccn4ncccc43)CS[C@H]12)c1nsc(N)n1
inactive: [1] | [2] | [3] | [6]

CO[C@]1(NC(=O)CSC(F)F)C(=O)N2C(C(=O)O)=C(CSc3nnnn3CCO)CO[C@H]21
inactive: [1] | [2] | [3] | [5] | [10] | [6]

CC(C)(C)C1CCC(CC2=C(O)c3ccccc3C(=O)C2=O)CC1 (stereo not given)
inactive: [1] | [2] | [5] | [6]
